Assay outcomes: PubChem, National Center for Advancing Translational Sciences (NCATS)
Compounds with a hit are over-represented: about 18% of the library has one in this group of screens.
CtBP-E1A blk: CtBP/E1A binding inhibition. AlphaScreen GST-E1A/His-CtBP binding, 1536-well; hits give low values. activity change, % (test concentration not listed). actives 0.49% (n = 340,000); in the data active means activity change below about -65%; inconclusive means mostly about -30% to -63%
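GST-E1A and His-tagged CtBP (125 nM each as 5X stock) were preincubated with pin-transferred compound for 2 h at 37 °C in the dark, then glutathione donor and nickel acceptor beads were added for 1 h before AlphaScreen reading.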
DT40 TDP1 CPT: growth inhibition of DT40 Tdp1-/-;hTDP1 cells with camptothecin (screen for TDP1 inhibitors) | actives 12% (n = 420,000) | Potency, µM (titrated, usually from 46.2 µM), for inactives: at the highest dose activity change, negative = growth inhibition, most hits filed as inhibitors | chicken DT40 Tdp1-/-;hTDP1 cells + 20 nM CPT, ATP luminescence, 48 h | AID 686979; further: potency means the concentration at half of the fitted maximal effect; nearly all actives have a fitted effect of over 55% in size
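Chicken DT40 Tdp1-/- cells complemented with human TDP1, 400 cells/well, exposed to compounds plus 20 nM camptothecin for at least 48 h at 37 C; viability read as ATP content by CellTiter-Glo luminescence.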
IL-1B inflam inh: inflammasome signaling inhibition, IL-1 beta readout; THP-1 LPS/ATP IL-1B secretion, AlphaLISA, 16 h; hits give low values; activity change, % at 57.5 µM; actives 4.7% (n = 360,000); AID 743279; in the data active means activity change below about -50%; inconclusive means mostly about -30% to -49%
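THP-1 cells pretreated 1 hr with compounds (up to 57.5 uM final), then stimulated with LPS (250 ng/mL final) plus ATP (1.25 mM final); secreted IL-1B measured by AlphaLISA after 16 hr, decreased signal indicating inhibition.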
TDP1 block: blocks human tyrosyl-DNA phosphodiesterase 1 | Q9NUW8 | recombinant TDP1, AlphaScreen DNA substrate cleavage | Potency, µM (highest dose often 130 µM), inactives show at the highest dose activity change, negative = inhibition, most hits filed as inhibitors | actives 0.28% (n = 350,000) | AID 485290; further: potency means the concentration at half of the fitted maximal effect; nearly all actives have a fitted effect of over 40% in size
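Here, a 5' biotin and 3' phosphotyrosine-FITC DNA oligonucleotide reports Tdp1 activity: intact substrate bridges AlphaScreen beads, while cleavage leaves a 3' phosphate and drops signal. All incubations at room temperature.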
TDP1 cell noCPT: qHTS for Inhibitors of human tyrosyl-DNA phosphodiesterase 1 (TDP1): qHTS in cells in absence of CPT. DT40 Tdp1-/- hTDP1 cells, no CPT, ATP luminescence, 48 h. Potency, µM (titrated, usually from 46.2 µM), inactives show top-dose activity change, negative = growth inhibition, hits mostly inhibitors. actives 15% (n = 420,000). AID 686978, 2013; further: potency means the concentration at half of the fitted maximal effect; nearly all actives have a fitted effect of over 55% in size
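Readout: luminescence from CellTiter-Glo after 30 min in the dark at RT. Cells: DT40 Tdp1-/- with stable hTDP1, 400/well. Exposure: compounds alone, ≥48 hr, 37 °C.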
Six1-Eya2 inh: Six1/Eya2 interaction inhibition; Q15475+O00167; AlphaScreen GST-Six1/His-Eya2 binding, biochemical; hits give low values; activity change, % (concentration not given with the values); actives 0.56% (n = 360,000); AID 651725; in the data active means activity change below about -65%; inconclusive means mostly about -30% to -63%
Target sequence (O00167 whole entry, looked up): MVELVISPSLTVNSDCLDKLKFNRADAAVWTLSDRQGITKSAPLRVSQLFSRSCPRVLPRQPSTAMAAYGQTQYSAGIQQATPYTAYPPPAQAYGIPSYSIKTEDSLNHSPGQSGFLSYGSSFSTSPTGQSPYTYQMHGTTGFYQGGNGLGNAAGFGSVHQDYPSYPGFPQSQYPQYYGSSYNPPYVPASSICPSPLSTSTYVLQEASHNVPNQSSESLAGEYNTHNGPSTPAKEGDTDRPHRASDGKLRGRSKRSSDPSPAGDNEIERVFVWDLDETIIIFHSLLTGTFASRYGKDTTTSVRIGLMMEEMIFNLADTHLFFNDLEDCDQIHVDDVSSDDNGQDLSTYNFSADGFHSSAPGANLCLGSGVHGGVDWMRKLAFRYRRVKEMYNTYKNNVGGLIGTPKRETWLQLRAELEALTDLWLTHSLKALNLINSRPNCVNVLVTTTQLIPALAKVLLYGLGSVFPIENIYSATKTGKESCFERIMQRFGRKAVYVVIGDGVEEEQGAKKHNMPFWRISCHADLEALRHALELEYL
Target sequence (Q15475 whole entry, looked up): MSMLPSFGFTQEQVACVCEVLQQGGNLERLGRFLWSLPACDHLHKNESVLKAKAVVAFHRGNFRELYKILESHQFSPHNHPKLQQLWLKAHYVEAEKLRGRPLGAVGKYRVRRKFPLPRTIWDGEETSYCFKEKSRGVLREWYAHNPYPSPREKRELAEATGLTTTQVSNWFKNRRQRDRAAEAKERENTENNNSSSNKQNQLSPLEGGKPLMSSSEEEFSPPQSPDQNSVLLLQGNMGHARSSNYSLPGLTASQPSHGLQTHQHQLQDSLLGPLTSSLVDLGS
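Homogeneous AlphaScreen proximity assay pairing GST-Six1 with His-tagged Eya2 (added as 5X mix: 250 nM and 500 nM) in 50 mM Tris pH 8.0, 300 mM NaCl, 1 mM TCEP. Glutathione donor and nickel acceptor beads; 1 h, 37 °C, dark.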
Numbers without * were called inactive; [ ] = remark or other dose. Unless noted, the call rests on the fitted dose curve; in most records, active means well fitted curve in the direction sought with a large enough effect; inconclusive means small, poorly fitted or top-dose-only effect, or another doubt; inactive means no such curve, though single readings can be large; an effect the other way counts as inactive or inconclusive. On the % scale 0 is the no-effect control and ±100 the full control effect.

For c1ccc(COc2ccccc2CNC2CCCC2)cc1 the results were CtBP-E1A blk 3.5, DT40 TDP1 CPT inconclusive, IL-1B inflam inh -70.4*, TDP1 block 7.7%, TDP1 cell noCPT inconclusive and Six1-Eya2 inh 9.6.
For Cc1cc(Oc2ccc(Cl)cc2)nc(-c2ccccn2)n1 the results were CtBP-E1A blk 2.3, DT40 TDP1 CPT 5.17µM*, IL-1B inflam inh 46.1, TDP1 cell noCPT 5.17µM* and Six1-Eya2 inh 4.4.
CCOc1ccccc1CNC(=O)Cn1ccc2cc(S(=O)(=O)N3CCC(C)CC3)ccc21 was read as CtBP-E1A blk -9.5, DT40 TDP1 CPT inconclusive, IL-1B inflam inh -25.9, TDP1 block 2.1%, TDP1 cell noCPT 20.6µM* and Six1-Eya2 inh -9.9.
Screening O=C(Nc1c2c(nc3ccccc13)CCCC2)c1ccccc1F returned CtBP-E1A blk -2.2, DT40 TDP1 CPT -24.4%, IL-1B inflam inh 2.0, TDP1 block 2.6%, TDP1 cell noCPT inconclusive and Six1-Eya2 inh -11.1.
For COc1cccc(C2c3c(ncn(-c4cccc(OC)c4)c3=N)Oc3ccc4ccccc4c32)c1 (stereo not drawn) the results were TDP1 block 4.9%.
Screening Cc1ccc(C(=O)NC(=C(Cl)Cl)S(=O)(=O)c2ccccc2)cc1 returned DT40 TDP1 CPT inconclusive, IL-1B inflam inh -95.3*, TDP1 block -5.3%, TDP1 cell noCPT 20.6µM* and Six1-Eya2 inh -8.2.
Screening COc1ccccc1NC(=O)N(CCN1CCOCC1)Cc1cc2cc(C)cc(C)c2[nH]c1=O returned CtBP-E1A blk 1.6, DT40 TDP1 CPT 1.5%, IL-1B inflam inh -27.7, TDP1 block 7.2%, TDP1 cell noCPT -29.2% and Six1-Eya2 inh 1.9.
Screening CCOC1=C2CN(S(=O)(=O)c3ccc(Cl)cc3)[C@H](c3ccccc3)C[C@@H]2N(S(=O)(=O)c2ccc(C)cc2)[C@H](c2ccccc2)C1 returned CtBP-E1A blk 3.9, DT40 TDP1 CPT -12.4%, IL-1B inflam inh 3.7, TDP1 cell noCPT inconclusive and Six1-Eya2 inh -3.7.
For c1ccc(-c2nnc(-c3ccco3)o2)cc1 the results were CtBP-E1A blk 6.2, DT40 TDP1 CPT -3.2%, IL-1B inflam inh 3.6, TDP1 block 2.4%, TDP1 cell noCPT -2.7% and Six1-Eya2 inh -0.9.
Screening CCCCc1nn2c(=O)cc(COC(=O)c3ccc(NC(=O)c4ccccc4Cl)cc3)nc2s1 returned DT40 TDP1 CPT -17.2%, TDP1 block 6.2% and TDP1 cell noCPT -18.7%.
For Cc1cccc2nc(COc3ccc4ccccc4c3Br)cn12 the results were CtBP-E1A blk -18.4, DT40 TDP1 CPT inconclusive, IL-1B inflam inh 65.5, TDP1 block 5.6%, TDP1 cell noCPT 23.1µM* and Six1-Eya2 inh -9.3.
`COc1ccc(-c2nc(SCCOc3cc(C)ccc3C(C)C)n3[nH]c(=O)cc3n2)cc1` gave DT40 TDP1 CPT inconclusive, TDP1 block 2.6% and TDP1 cell noCPT 18.4µM*.
CCOC(=O)C1=C(C)N(CCCC(=O)O)C(=O)NC1c1ccccc1 (stereo not drawn) was read as CtBP-E1A blk 2.8, DT40 TDP1 CPT -19.6%, IL-1B inflam inh 14.8, TDP1 cell noCPT -0.7% and Six1-Eya2 inh 0.2.
For Nc1nonc1C(=O)N/N=C/c1cc(Br)ccc1O the results were CtBP-E1A blk -92.2*, DT40 TDP1 CPT 0.92µM*, IL-1B inflam inh 187.5, TDP1 block 2.5%, TDP1 cell noCPT 1.46µM* and Six1-Eya2 inh -93.1*.
For Cc1ccccc1-c1cccc(CN2CCN(C)C(CCO)C2)c1 (stereo not drawn) the results were CtBP-E1A blk -0.7, DT40 TDP1 CPT -22.8%, IL-1B inflam inh -54.3*, TDP1 cell noCPT 3.5% and Six1-Eya2 inh 3.3.
`O=C(NCc1ccc2c(c1)CCN2C(=O)c1ccncc1)c1ccc(Cl)cc1` gave DT40 TDP1 CPT inconclusive, TDP1 block 2.5% and TDP1 cell noCPT inconclusive.
CCCCN(C)CCNC(=S)Nc1ccc2nc(N3CCN(CC)CC3)cc(C)c2c1 was read as CtBP-E1A blk -5.5, DT40 TDP1 CPT inconclusive, IL-1B inflam inh -63.1*, TDP1 cell noCPT inconclusive and Six1-Eya2 inh -1.9.
Screening Cc1ccc(C(CNS(=O)(=O)c2ccc(F)cc2C)N2CCN(C)CC2)cc1 (stereo not drawn) returned CtBP-E1A blk -12.8, DT40 TDP1 CPT 18.4µM*, IL-1B inflam inh -23.8, TDP1 cell noCPT inconclusive and Six1-Eya2 inh 7.8.
C=CCC[C@H](Cc1ccc(F)cc1)C(=O)OC[C@H](Cc1c[nH]c2ccccc12)NC(=O)[C@@H](CC=C)CC(=O)N[C@H](CO)Cc1ccccc1 was read as DT40 TDP1 CPT inconclusive, IL-1B inflam inh inconclusive, TDP1 block 2.7%, TDP1 cell noCPT -80.8% and Six1-Eya2 inh -18.4.
Screening CCCCN(C=O)c1c(CC)nc2c(OCC(=O)C(C)(C)C)cccn12 returned CtBP-E1A blk -5.4, DT40 TDP1 CPT inconclusive, IL-1B inflam inh 26.4, TDP1 cell noCPT -25.0% and Six1-Eya2 inh 9.3.
Screening CCN(CC)c1ncnc2c1ncn2[C@H]1CN(Cc2ccc(F)cc2)C[C@@H](CO)O1 returned CtBP-E1A blk -0.4, DT40 TDP1 CPT inconclusive, IL-1B inflam inh -6.1, TDP1 cell noCPT -22.7% and Six1-Eya2 inh -8.0.
`N/C(Cc1ccc(Cl)c(Cl)c1)=N\OC(=O)c1ccc(Br)o1` gave CtBP-E1A blk 2.6, DT40 TDP1 CPT 5.3%, IL-1B inflam inh -7.6, TDP1 block 8.2%, TDP1 cell noCPT 2.1% and Six1-Eya2 inh -1.5.
Screening Cn1c(CNC(=O)CNC(=O)c2cccc(Cl)c2)cc(=O)n(C)c1=O returned CtBP-E1A blk 8.3, DT40 TDP1 CPT 2.4%, IL-1B inflam inh 37.2, TDP1 block 0.1%, TDP1 cell noCPT 16.8% and Six1-Eya2 inh 0.5.
For C/C(=N\NC(=O)c1ccc(N/N=C(\C)c2ccc(O)cc2)cc1)c1ccc(O)cc1 the results were CtBP-E1A blk 1.7, DT40 TDP1 CPT 20.6µM*, IL-1B inflam inh -25.2, TDP1 block 11.4%, TDP1 cell noCPT 8.2µM* and Six1-Eya2 inh -5.0.
For O=c1[nH]c2ccccc2nc1-c1cccs1 the results were CtBP-E1A blk -4.0, DT40 TDP1 CPT 1.1%, IL-1B inflam inh 43.2, TDP1 block -3.1%, TDP1 cell noCPT -24.5% and Six1-Eya2 inh 7.5.
For O=C(CSc1ccc(-c2cccnc2)nn1)Nc1ccccc1F the results were CtBP-E1A blk 0.2, DT40 TDP1 CPT inconclusive, IL-1B inflam inh -8.1, TDP1 block 2.0%, TDP1 cell noCPT -21.6% and Six1-Eya2 inh -0.4.
COC(=O)c1c(N2C(=O)[C@H]3[C@@H](C2=O)[C@]2(C(=O)Nc4c(C)cccc42)N2CCC[C@@H]32)sc(C)c1C was read as CtBP-E1A blk 3.2, DT40 TDP1 CPT 20.6µM*, IL-1B inflam inh -24.5, TDP1 block 8.0%, TDP1 cell noCPT 10.3µM* and Six1-Eya2 inh -9.3.
